Results filed as inconclusive are left out. Entries that show only a call come without a potency. Calls of active or inactive are those of the source. Calls follow the shape of the dose curve; as a rule, active = well fitted inhibition curve with a large enough effect; inconclusive = small, poorly fitted or top-dose-only effect; inactive = no such curve, though single readings can be large or run the other way.
Test: qHTS Screen of the MIPE 4.0 Collection Against Ewings Sarcoma (EW8) (AID 1259255); also: nearly all actives have a fitted effect of over 35% in size
Settings: EW8 Ewing sarcoma viability, CellTiter-Glo, 48 h; series mostly up to 45.8 µM
How it was run: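 Here, cells in 5% FBS RPMI were exposed for two days (48 h) to compound dilutions added four hours after plating. ATP-based CellTiter-Glo luminescence measured viability, normalized to vehicle and no-cell blanks.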
Potency is read from the fitted curve at half-maximal effect.

Structure (SMILES) | Potency
CC(=O)C1=C(O)C=C2Oc3c(C(C)=O)c(O)c(C)c(O)c3C2(C)C1=O (centres undefined) | inactive
C=CC(=O)N1CCc2ccc(-n3c(=O)ccc4cnc5ccc(-c6cnn(C)c6)cc5c43)cc21 | 3.32 µM (active)
CC(Cc1ccc(O)c(O)c1)(NN)C(=O)O (centres undefined) | inactive
CCNC(=O)Nc1ccc(-c2nc3c(c(N4CCOC[C@H]4C)n2)CCN(C2COC2)C3)cc1 | 1.05 µM (active)
CC1(C)O[C@@H]2C[C@H]3[C@@H]4CCC5=CC(=O)C=C[C@]5(C)[C@@H]4[C@@H](O)C[C@]3(C)[C@]2(C(=O)CO)O1 | inactive
O=C(Nc1ccc(Oc2ccnc3[nH]ccc23)c(F)c1)c1cccn(-c2ccc(F)cc2)c1=O | inactive
C[C@@H]1[C@H](C)CC[C@]2(C(=O)O)CC[C@]3(C)C(=CC[C@@H]4[C@@]5(C)C[C@@H](O)[C@H](O)[C@@](C)(CO)[C@H]5CC[C@]43C)[C@@H]12 | inactive
CCCCCCCCCCCCc1ccc(S(=O)(=O)Nc2nncs2)cc1 | inactive
CON=C(C(=O)N[C@@H]1C(=O)N2C(C(=O)O)=C(CSC(=O)c3ccco3)CS[C@H]12)c1csc(N)n1 | inactive

Reference: PubChem BioAssay (NCATS)
